tested on: MDA-MB-231; experiment: relative cell viability, compound + erastin, vs DMSO (fraction of DMSO control); higher = less growth inhibition; details: 72 h
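Also: viability read by CCK-8 kit in 96-well plates, part of a combination screen pairing lipid-metabolism-targeting compounds with erastin.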

SMILES	relative cell viability
O=C(O)C(=O)Nc1sc2c(c1C(=O)O)CCNC2 + CCOc1ccccc1-n1c(C(C)N2CCN(C(=O)COc3ccc(Cl)cc3)CC2)nc2ccccc2c1=O [erastin]	0.635
COc1ccc(-c2cc(=O)c3c(O)c(OC)c(O)cc3o2)cc1OC [Eupatilin] + CCOc1ccccc1-n1c(C(C)N2CCN(C(=O)COc3ccc(Cl)cc3)CC2)nc2ccccc2c1=O [erastin]	0.617
CCCCCCCCCCCC1=C(O)C(=O)C=C(O)C1=O [Embelin] + CCOc1ccccc1-n1c(C(C)N2CCN(C(=O)COc3ccc(Cl)cc3)CC2)nc2ccccc2c1=O [erastin]	0.575

Source: the supplement of paper PMC9492666
